Screens (PubChem)
C2C12 statin: suppressors of statin myotoxicity in C2C12 myotubes, primary screen, cell-based, single point, plate reader. C2C12 myotubes + simvastatin, ATP luminescence, 48 h; scaled: DMSO 0, geranylgeraniol control 100. rescue of ATP level, % at 7.49 µM. hit rate 0.78% among 330,000. AID 602340, 2012;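 active means mean ATP rescue above about 67%, or every replicate alone reaching that limit, limit read from the data, passing the limit was not always enough; inconclusive means no clear call, values can overlap the other calls; inactive means mean under the limit and some replicate under it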;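 further: myotubes were challenged with 10 µM simvastatin during compound exposure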
Wnt bcat act: Wnt/beta-catenin pathway activators, primary screen, cell-based, plate reader, single point; Wnt/beta-catenin reporter cell assay, activator; hit rate 1.2% among 300,000; AID 743398, 2014; activation, % at 9.35 µM; in the data active means activation above about 30%, passing the limit was not always enough; inconclusive means no clear call, values can overlap the other calls;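 further: 0% = neutral control wells and 100% = positive control wells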
MITF act: activators of MITF-driven TRPM1 promoter reporter, primary screen, cell-based, SK-MEL-5, luciferase, single point; SK-MEL-5 TRPM1-promoter luciferase, 24 h; % of positive control, neutral wells = 0; activation, % at 12.5 µM; hit rate 0.75% among 300,000;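 active means mean activation of at least 80% with every replicate also reaching 80%; inconclusive means mean reaches 80% but some replicate falls short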;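 further: 0% = neutral control wells and 100% = parthenolide positive control wells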
esBAF inh: Bmi1 luciferase reporter increase in mESCs, primary screen, esBAF inhibitor project, mouse ES cells, Bmi1 luciferase knock-in, single point; hit rate 2% among 350,000; AID 602393, 2012; reporter increase, % at 12.5 µM; 24 h; 100% = twice the neutral-well signal; in the data active means activation above about 40%; inconclusive means no clear call, values can overlap the other calls;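 further: 0% = median of the plate's neutral control wells and 100% = double that signal; a rise in the Bmi1 reporter signal indicates esBAF inhibition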
* marks the source's active call; other numbers are inactive results; u = inconclusive; x = no result given. This is a sample that favours compounds with a hit; in the whole collection about 3% have one here.

SMILES | C2C12 statin | Wnt bcat act | MITF act | esBAF inh
COCc1cn(CC[C@@H]2CC[C@H](NC(=O)Nc3ccc(C(F)(F)F)cc3)[C@H](CO)O2)nn1 | 10.5 | x | x | 4.0
CC(=O)N1N=C(c2ccc(C)cc2)CC1c1ccc2c(c1)OCO2 (stereo unspecified) | 19.1 | u | x | 100.2*
CCOC(=O)Nc1cc(NC(=O)OCC)c(C)nc1C | x | u | -3.9 | x
C[C@@H]1CN([C@H](C)CO)C(=O)c2cccc(NC(=O)Nc3cccc4ccccc34)c2O[C@H]1CN(C)C(=O)Nc1cccc2ccccc12 | x | x | x | 3.7
Cc1cc(C(=O)Nc2cccc3c2O[C@H](CN(C)Cc2ccc(Cl)c(Cl)c2)[C@@H](C)CN([C@H](C)CO)C3=O)n(C)n1 | -45.0 | x | x | -1.8
CCOCCn1c(SCc2ccccc2)nc2c1c(=O)[nH]c(=O)n2C | 4.9 | -1.6 | -5.7 | -9.9
CCOc1ccc(NC(=O)c2ccccc2SC)cc1 | -6.6 | -0.6 | 75.2 | 45.7*
C[C@H](CO)N1C[C@H](C)[C@@H](CN(C)Cc2ccc(-c3ccccc3)cc2)Oc2ccc(NC(=O)CCCCCC(=O)Nc3ccccc3N)cc2CC1=O | 87.9* | x | x | u
C[C@@H]1CCCCO[C@@H](CN(C)C(=O)c2ccncc2)[C@H](C)CN([C@H](C)CO)C(=O)c2cc(NC(=O)NC3CCCCC3)ccc2O1 | x | x | x | 3.6
N#C/C(=C\c1c[nH]c2ccccc12)C(=O)NC1CC1 | -9.0 | 8.5 | x | 70.9*
C[C@@H]1CCCCO[C@H](CN(C)S(=O)(=O)c2ccc(Cl)cc2)[C@H](C)CN([C@@H](C)CO)C(=O)c2cc(NS(C)(=O)=O)ccc2O1 | 163.0* | x | x | 5.1
CCN(CC(=O)Nc1ccc2c(c1)OCCO2)C(=O)c1ccc(C(F)(F)F)cc1 | 3.6 | -1.8 | 107.4* | x
Cc1cc(N2CCN(C(=O)c3ccco3)CC2)n2ncc(-c3ccccc3)c2n1 | -16.4 | -0.4 | x | 49.8*
O=C(Nc1ccc2c(c1)Cc1ccccc1-2)c1cccnc1 | -4.3 | 14.9 | u | 64.4*
O=C(Cc1ccccc1)Nc1nc(-c2ccc(F)c(F)c2)cs1 | 12.0 | 4.0 | 28.7 | 16.5
O=C(OC1CCCCC1)c1ccc(NC(=O)c2ccco2)cc1 | -55.0 | -2.8 | 54.8 | 60.3*
COc1ccc(S(=O)(=O)Nc2cccc(-c3ccc(N4CCCCCC4)nn3)c2)cc1OC | -5.8 | 0.8 | 35.6 | 19.4
Clc1ccc(-c2csc(N3CCOCC3)n2)cc1 | x | 13.7 | 75.6 | x
COc1ccc(C(=O)c2c3ccc(OC)cc3[n+]([O-])n2Cc2ccc(C(N)=O)cc2)cc1 | 6.4 | 26.9 | 49.9 | 60.9*
Cc1ccc(CSc2n[nH]c(N)n2)cc1 | -3.7 | 1.0 | 23.1 | 23.1
Cc1ccc(/C(N)=N/OC(=O)c2cccs2)cc1 | 5.4 | 53.9* | 16.6 | -4.3
CC(C)NC(=O)N(C)C[C@@H]1Oc2cc(C#CC3CC3)ccc2S(=O)(=O)N([C@@H](C)CO)C[C@@H]1C | 20.6 | x | x | 0.3
C[C@H](NC(=O)C[C@H]1CC[C@@H](NC(=O)C2CCC2)[C@@H](CO)O1)c1ccccc1 | -9.2 | x | x | 0.0
N#C/C(=C\c1ccc(Cl)cc1)c1nc2ccccc2o1 | x | 13.6 | 21.6 | x
C[C@H](CO)N1C[C@H](C)[C@H](CN(C)C(=O)Nc2ccc3c(c2)OCO3)Oc2ccc(NC(=O)Nc3ccccc3)cc2C1=O | x | x | x | 1.1
SMILES | C2C12 statin | Wnt bcat act | MITF act | esBAF inh
CCC(C)c1ccc(NC(=O)C2CCCN(c3ncccn3)C2)cc1 (stereo unspecified) | -12.5 | x | x | 48.3*
CO[C@@H]1CN(C)C(=O)c2cc(NC(=O)NC(C)C)ccc2OC[C@@H](C)N(Cc2cncnc2)C[C@H]1C | 2.4 | x | x | 0.9
O=C(NC1CCCCC1)c1cc(-c2ccc(F)cc2)on1 | -17.3 | -2.6 | x | 59.4*
CCOc1ccccc1N1CC(C(=O)NCCC2=CCCCC2)CC1=O (stereo unspecified) | -18.8 | 0.3 | 58.7 | 46.0*
CCCC#Cc1ccc2c(c1)O[C@@H](CN(C)C(=O)c1ccccc1)[C@H](C)CN([C@@H](C)CO)S2(=O)=O | -57.8 | x | x | 3.0
CC(C)(C)c1ccc(S(=O)(=O)NCC(=O)Nc2ccc(-c3nc4ccccc4s3)cc2)cc1 | 46.8 | x | 57.7 | 52.9*
CC(C)CC#Cc1ccc2c(c1)O[C@H](CN(C)Cc1cncnc1)[C@@H](C)CN([C@@H](C)CO)S2(=O)=O | -4.4 | x | x | 5.9
O=C(Nc1nnc(C2CC2)s1)c1cc(-c2ccccc2)nn1-c1ccccc1 | 77.9* | -2.7 | x | 3.1
O=C(C[C@H]1CC[C@@H]2[C@H](COC[C@H](O)CN2CC2CCCCC2)O1)NCc1ccc(F)cc1 | 14.2 | x | x | -2.1
O=C(OCc1ccc(Cl)c(Cl)c1)c1ccc[nH]1 | 16.8 | 12.0 | 56.3 | 49.7*
O=C(C[C@@H]1CC[C@H]2[C@@H](COC[C@@H](O)CN2Cc2cc(F)ccc2F)O1)NCc1ccccc1 | 8.2 | x | x | -0.3
Cc1noc(C)c1NC(=O)Nc1ccc2c(c1)C(=O)N([C@H](C)CO)C[C@H](C)[C@@H](CN(C)S(=O)(=O)c1ccc(Cl)cc1)OCCCC[C@H](C)O2 | x | x | x | -3.0
O=C(CCN1C(=O)S/C(=C\C=C\c2ccccc2)C1=O)Nc1ccc(O)cc1 | 17.9 | 21.4 | 35.3 | 93.2*
Cc1csc2c(=O)sc(NC(=O)c3ccc(F)cc3Cl)nc12 | -11.8 | 5.9 | x | -10.8
COc1cccc(-c2cc(C(=O)NCc3ccco3)no2)c1 | 28.4 | -3.7 | 63.4 | 44.8*
C[C@@H]1CN([C@@H](C)CO)C(=O)c2cc(NC(=O)CCC(F)(F)F)ccc2O[C@@H](C)CCCCO[C@H]1CN(C)Cc1ccc(C(F)(F)F)cc1 | -8.9 | x | x | -4.9
Cc1nn(-c2ccccc2)c(C)c1Cc1ccc(O)cc1 | 2.2 | 8.5 | 66.0 | 88.2*
COc1cc2cc(CN(CCc3ccccc3C)C(=S)NCCCN3CCOCC3)c(=O)[nH]c2cc1OC | x | 50.3* | 9.7 | x
COc1ccc(S(=O)(=O)Nc2ccc3c(c2)CC(=O)N([C@@H](C)CO)C[C@@H](C)[C@@H](CN(C)Cc2ccncc2)O3)cc1 | 0.3 | x | x | 0.7
Cc1ccc(S(=O)(=O)Nc2ccc3c(c2)CC(=O)N([C@H](C)CO)C[C@H](C)[C@@H](CN(C)S(=O)(=O)c2cccs2)O3)cc1 | 50.4 | x | x | 4.8
S=C(Nc1ccc2[nH]ccc2c1)NC1CCCCC1 | -4.9 | 28.5 | 58.8 | 66.1*
CS(=O)(=O)N1N=C(c2ccc(Br)cc2)CC1c1ccc2c(c1)OCO2 (stereo unspecified) | 2.2 | x | u | 53.9*
COc1ccc(Nc2ncnc3ccccc23)c(OC)c1 | -0.9 | -1.5 | 15.2 | 10.1
COC(=O)c1cc2c(s1)-c1ccc(OC)cc1CC2 | x | 67.0* | 54.1 | x
CCOC(=O)c1csc(Nc2nc3ccc(F)cc3s2)n1 | x | 38.7* | -14.2 | x
O=C(Nc1nc(-c2ccccc2)ns1)c1ccncc1 | x | u | 12.8 | x
CCCCCNC(=O)c1ccc2c(=O)[nH]c3c(C(=O)NCC4CCCO4)sc(=S)n3c2c1 (stereo unspecified) | 118.1* | 4.8 | -5.5 | 0.9
O=C(Nc1cccc(-c2ccc(N3CCOCC3)nn2)c1)c1cccc(Cl)c1 | -48.1 | 34.6* | x | 70.6*
